{
  "source": "PubChem BioAssay AID504913",
  "about": "(The Scripps Research Institute Molecular Screening Center, 2011)",
  "note": "This is one part of the list. Active and inactive are the calls of the source. Rule as the data show it: active = activation above about 18%; inactive = the rest.",
  "data": [
    {"test": "activation of mu-delta opioid heterodimer signal – cell-based, luminescence, counter-screen for HTR5A agonist project (AID 504913)", "settings": "U2OS counter-screen cells, complementation luminescence, 3 h; at 9.3 µM; active compounds read high", "values": [
      {"compound": "COc1ccc(S(=O)(=O)N2CCN(CC(=O)N3c4ccccc4CC3C)CC2)cc1OC", "note": "(centres undefined)", "activation": "4.47% (inactive)"},
      {"compound": "Cc1ccccc1CN1CCN(CC(=O)NCc2ccccn2)C1=O", "activation": "0.64% (inactive)"},
      {"compound": "CCCOc1ccc(C(=O)C(CCC(CNCC)C(=O)c2ccc(OCCC)cc2)CNCC)cc1", "note": "(centres undefined)", "activation": "-0.5% (inactive)"},
      {"compound": "Cc1c(C(=O)OCC(=O)N2CCCC2=O)oc2ccccc12", "activation": "1.27% (inactive)"},
      {"compound": "Cc1ccc(CN2CCN(Cc3ccc(OCCO)cc3)CC2CCO)o1", "note": "(centres undefined)", "activation": "-0.37% (inactive)"},
      {"compound": "C/C(=N\\NC(=O)CNc1cccc2ccccc12)c1ccc(Br)s1", "activation": "-1.65% (inactive)"},
      {"compound": "CC(C)CC(=O)N/C(N)=N/c1nc2ccccc2s1", "activation": "5.76% (inactive)"},
      {"compound": "COc1cccc(OCC(=O)Nc2ccccc2C(N)=O)c1", "activation": "0.46% (inactive)"},
      {"compound": "CN1c2ccc(C=O)c3c(C=O)ccc(c23)N(C)C1(C)C", "activation": "107% (active)"},
      {"compound": "CCOc1ccc(NC(=O)Nc2cc(C)on2)cc1", "activation": "0.12% (inactive)"},
      {"compound": "CCOC(=O)c1cnc2sccn2c1=O", "activation": "1.07% (inactive)"},
      {"compound": "CCC(C)NC(=O)CCCc1ccccc1", "note": "(centres undefined)", "activation": "1.02% (inactive)"},
      {"compound": "Cc1ccc(CCC(=O)Nc2ncc(Cc3cc(Cl)ccc3Cl)s2)o1", "activation": "32.2% (active)"},
      {"compound": "Cc1ccc(C(=O)N/C(=C/c2ccco2)C(=O)NCCc2c[nH]c3ccccc23)cc1C", "activation": "0.35% (inactive)"},
      {"compound": "O=C(OC12CC3CC(CC(C3)C1)C2)c1ccc(NCc2cc(O)ccc2O)cc1", "activation": "8.31% (inactive)"},
      {"compound": "COC(=O)c1cc(C(=O)OCC(=O)Nc2cc(C)on2)cc([N+](=O)[O-])c1", "activation": "1.24% (inactive)"},
      {"compound": "c1cc(-c2nn[nH]n2)ccc1CN1CCCCC1", "activation": "0.2% (inactive)"},
      {"compound": "CC(=O)N1CCN(c2ccccc2NC(=S)NC(=O)c2cc3ccccc3o2)CC1", "activation": "0.56% (inactive)"},
      {"compound": "CNC(=S)N/N=C/c1ccc(OCc2ccccc2)c(Br)c1", "activation": "-1.02% (inactive)"},
      {"compound": "Cc1cccc2sc(N(CCCN(C)C)C(=O)CCS(=O)(=O)c3ccccc3)nc12", "activation": "0.46% (inactive)"},
      {"compound": "COc1ccccc1S(=O)(=O)NCc1ccc(C(=O)N(C)Cc2ccc(F)cc2)cc1", "activation": "3.43% (inactive)"},
      {"compound": "O=C(CC(O)(C(F)(F)F)C(F)(F)F)Nc1ccc(Cl)c(Cl)c1", "activation": "-1.36% (inactive)"},
      {"compound": "CC(=O)COc1ccc2c(-c3ccccc3)cc(=O)oc2c1", "activation": "63.2% (active)"},
      {"compound": "COc1ccc(-c2ocnc2C(=O)Nc2ccc3c(c2)CCC3)cc1", "activation": "-2.69% (inactive)"}
    ]}
  ]
}
